D2 PAM-1 = positive allosteric modulators of human D2 dopamine receptor | 360,000 compounds, 0.23% hits | P14416 | DiscoveRx D2 beta-arrestin cells, luminescence, 90 min; 100% = 57 uM dopamine signal | potentiation, % (no concentration beside the values) | AID 624464; in the data active means potentiation above about 50%; inconclusive means mostly about 30% to 49%
Target sequence (P14416 whole entry, looked up): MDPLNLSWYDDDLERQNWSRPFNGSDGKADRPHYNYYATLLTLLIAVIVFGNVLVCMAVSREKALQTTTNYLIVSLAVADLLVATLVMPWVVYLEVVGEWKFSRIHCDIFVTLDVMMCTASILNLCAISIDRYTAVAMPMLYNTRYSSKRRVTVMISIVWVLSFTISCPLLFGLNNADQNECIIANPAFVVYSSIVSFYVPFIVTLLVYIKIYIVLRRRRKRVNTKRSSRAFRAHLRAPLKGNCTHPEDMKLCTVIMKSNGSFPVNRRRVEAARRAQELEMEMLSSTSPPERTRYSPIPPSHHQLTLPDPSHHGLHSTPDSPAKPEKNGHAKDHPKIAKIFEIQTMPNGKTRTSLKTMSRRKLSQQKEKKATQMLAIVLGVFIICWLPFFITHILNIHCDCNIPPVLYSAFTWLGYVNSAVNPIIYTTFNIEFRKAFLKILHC
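PathHunter beta-arrestin assay in DiscoveRx D2 cells. Compounds were added with an EC20 of dopamine (50 nM final) for 90 min at 37 deg C. Luminescence was read 1 h after detection reagent, with 57 uM dopamine as the EC100 control.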
D2 PAM-2 = positive allosteric modulators of human D2 dopamine receptor; HEK293 T-REx D2, calcium flux, EC20 dopamine potentiation; 340,000 compounds, 0.34% hits; P14416; AID 485347; potentiation, % at 10 µM;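 active means potentiation over 3 SD above the plate norm, cut at about 30% in these data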; further: 0% is about no effect
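Using a no-wash calcium dye in inducible, force-coupled HEK293 Trex cells expressing D2, we tracked fluorescence each second for 180 s after compound, then for 180 s after EC20 dopamine to detect augmented signalling.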
D2 antag = D2 dopamine receptor (human) antagonism. P14416. HEK293 TREx D2 cells, calcium flux, dopamine EC80. inhibition, % at 10 µM. 340,000 compounds, 2% hits. AID 485344; in the data active means inhibition above about 30%; inactive means below that, where a call was filed; further: 0% is about no effect
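Cells plated overnight at 30 C with tetracycline; no-wash calcium dye, 30–90 min RT; 10 s baseline; compound pinned; 180 s read; EC80 dopamine added; another 180 s read.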
D2 ag-1 = agonists of human D2 dopamine receptor; activation, % at 2 µM; AID 485358; HEK293 T-REx D2 cells, calcium flux agonist mode; P14416; 340,000 compounds, 0.53% hits;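 active means activation over 3 SD above normal in the single-dose calcium agonist read, cut at about 30% in these data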; further: 0% is about no effect
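Agonism is scored from calcium flux in a force-coupled, inducible HEK293 cell line expressing D2, read kinetically for 180 s after compound addition against dopamine controls.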
D2 ag-2 = activates the human D2 dopamine receptor; P14416; DiscoveRx PathHunter D2 beta-arrestin, luminescence, 90 min; 100% = 57 uM dopamine signal; activation, % (test concentration not listed); 360,000 compounds, 0.084% hits; AID 624465; in the data active means activation above about 40%; inconclusive means between about 15% and that limit
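DiscoveRx PathHunter D2 beta-arrestin cells (2,100/well) attached overnight, then compound-stimulated 90 min at 37 C in HBSS/10 mM HEPES/0.1% Tween-20 buffer; beta-galactosidase complementation read by luminescence after 1 h at ambient temperature. Dopamine 57 uM final (EC100) as control.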
Active calls of the source: *; ? = inconclusive; . = no result given; ! = repeats disagree. An excerpt weighted towards active compounds, which were near 2.4% of everything screened.

SMILES	D2 PAM-1	D2 PAM-2	D2 antag	D2 ag-1	D2 ag-2
COc1cc(/C=C/C(=O)OCC(=O)NC(=O)NC(C)C)ccc1OCC#N	-7	3	46*	0	-3
CCOC(=O)Cc1[nH]nc2c1C(c1ccsc1)C(C#N)=C(N)O2 (stereo not drawn)	-7	10	-4	0	-2
COc1cc(OC)c2ccc(=O)oc2c1C(CCN1CCCC(C)C1)c1ccc2c(c1)OCO2 (stereo not drawn)	-22	-18	83*	-1	-2
CC(=O)NC(c1ccc(F)c(F)c1)c1nc(-c2cnc3ccccc3c2)cs1 (stereo not drawn)	-13	.	.	.	?
CCOc1ccc(CCNC(=O)Cn2ccc3cc(S(=O)(=O)N4CCCCCC4)ccc32)cc1	.	3	.	1	.
OC1(c2ccc(Br)cc2)CCN(Cc2cccc(Br)c2)CC1	-82	-42	103*	0	1
CCOc1ccc(OCc2cccc(C(=O)O)c2)cc1	-1	-1	-16	0	3
O=C(c1cccs1)N1CCN(c2ccccc2)CC1	-4	-2	31*	0	-2
COc1ccc(C)cc1NC(=O)c1cc2c(=O)n(Cc3cccnc3)ccc2nc1C	.	-6	.	1	.
CCOC(=O)c1ccc(NC(=O)Oc2ccccc2)cc1	-4	33*	-2	1	0
COCC(=O)OC1CCn2c1nc1c2C(=O)C(C)=C(NC(C)=O)C1=O (stereo not drawn)	87*	.	.	.	?
COc1ccc(C(=O)N/C(=C\c2cc(OC)c(OC)cc2[N+](=O)[O-])C(=O)NCCO)cc1	2	-12	39*	1	0
COc1ccccc1N1CCN(C(=O)COc2ccc(S(=O)(=O)NC(C)(C)C)cc2)CC1	.	-1	-10	-1	.
COc1ccc(NC(=O)CCn2c(=O)c3cccn3c3cccnc32)c(OC)c1	.	4	.	0	.
O=C(Cc1ccccc1)Nn1c(O)c(/C=C2\C=Nc3ccccc32)sc1=S	-13	-3	-13	34*	-2
O=C(CCC(=O)N1CCOc2ccc(Cl)cc21)NCCCN1CCN(c2ccccc2F)CC1	-11	-15	86*	36*	1
COc1ccc(Cn2ccc3nc(C)c(C(=O)Nc4ccc(OC)c(OC)c4)cc3c2=O)cc1	.	7	.	-1	.
Cc1cc(F)ccc1-c1cc(C(=O)NCc2cccs2)[nH]n1	-14	.	.	.	0
O=c1c2cccnc2n(Cc2ccccc2F)c(=O)n1Cc1ccccc1Cl	.	-6	.	1	.
C#CCOc1ccc(C2C(C#N)=C(N)Oc3cc(O)ccc32)cc1 (stereo not drawn)	5	5	14	1	-1
O=C(NC1CCN(Cc2ccccc2)CC1)C12CC3CC(CC(C3)C1)C2	-16	-29	32*	1	-2
NC(=O)CSc1nc2ccccc2c(=O)n1-c1ccccc1	-7	5	41*	0	2
CCn1nc(C)c(NC(=O)CCSc2nc(-c3ccco3)cc(C(F)(F)F)n2)c1C	11	31*	12	0	-1
O=C(c1ccco1)N1CCN(C(c2cccs2)c2nnnn2C2CCCC2)CC1 (stereo not drawn)	-8	-6	7	0	1
CCOc1ccccc1N1CCN(C(=O)c2ccc(-c3ccc(OC(C)=O)cc3)cc2)CC1	-4	0	31*	-2	-1
SMILES	D2 PAM-1	D2 PAM-2	D2 antag	D2 ag-1	D2 ag-2
O=c1[nH]ncc(N2CCN(Cc3ccccc3)CC2)c1Cl	-15	12	13	0	1
COc1ccc(-c2nc(CSCC(=O)N3CCN(C)CC3)c(C)o2)cc1OC	-1	-2	40*	1	-3
CCOc1ccc(S(=O)(=O)N2CCCCC2)cc1NC(=O)Cc1ccc(OC)cc1	4	.	.	.	4
COc1cc(/C=N/N(CCO)C2=NS(=O)(=O)c3ccccc32)cc(OC)c1OC	3	7	-31	0	4
OC[C@H]1O[C@@H](c2nc3ccc(-c4nc(-c5ccc(Br)cc5)no4)cc3[nH]2)C[C@@H]1O	-4	.	.	.	-2
COc1ccc(N2CCN(CCCNC(=O)C3CCCN(S(=O)(=O)c4c(C)n[nH]c4C)C3)CC2)cc1 (stereo not drawn)	-8	22	6	0	-1
CCCN(CCC)c1ccc(/C=C/c2ccc3cc(OCC)ccc3n2)cc1	-3	-4	-6	38*	1
Cn1c(=O)c2ccccc2n(Cc2ccccc2Cl)c1=O	2	7	34*	-1	1
COc1ccc(OC)c(NC(=O)NCCN2CCN(c3ccccc3)CC2)c1	-17	16	-5	0	1
CC[N+](C)(C)CC/C=C1/c2ccccc2Sc2ccc(Cl)cc21	-19	-15	15	-2	-5
COCc1c(C(=O)Nc2nnc(C3CC3)s2)oc2ccccc12	-5	.	.	.	0
O=C(NCCN1CCOCC1)c1cccc(Cl)c1	-9	-16	33*	2	-3
C(#CC1CCCCC1)c1ccc2c(c1)COc1c3ccccc3nn1-2	5	34*	2	0	1
O=C(NCCC(=O)N1CCN(c2ccccn2)CC1)c1ccc(Br)cc1	-9	-14	58*	-1	-3
COc1ccc(NS(=O)(=O)c2ccc(N/N=C(\C)c3ccncc3)c([N+](=O)[O-])c2)cc1	15	3	79*	0	0
CCCNC(=O)C(=O)Nc1ccc(N(C)C)cc1	0	-10	-11	-1	-1
NC(=O)c1ccc(N=Cc2c(O)ccc3ccccc23)cc1	0	.	.	.	-2
CN1CCN(CCC(=O)Nc2cccc(Br)c2)CC1	-11	-14	7	0	-1
CCn1c2ccccc2c2cc(NC(=O)c3cccc([N+](=O)[O-])c3)ccc21	-2	-12	42*	1	1
CCCC(C(=O)O)N1C(=O)/C(=C2\C(=O)N(C)c3ccccc32)SC1=S (stereo not drawn)	61*	-6	1	-1	13
O=C(COc1cccc(C(F)(F)F)c1)NNC(=O)Cc1ccc(S(=O)(=O)N2CCOCC2)s1	-6	-5	28	0	8
O=c1[nH]c(-c2ccccc2)ncc1OCc1ccccc1	-5	.	.	.	1
CC(C)(CO)Nc1nc(N2CCCC2)nc(N2CCCC2)n1	-23	-7	47*	0	-3
Cc1cccc(-c2nc(CSc3nncn4c3cc3oc(C)cc34)c(C)o2)c1	.	0	.	0	.
Cc1cc(/C=N/O)c(C)n1-c1ccc(Br)cc1	-7	-1	38*	-1	-3
CCOP(=O)(OCC)C(Nc1cccc(C(F)(F)F)c1)c1ccc(C)cc1 (stereo not drawn)	-9	-17	-10	37*	-2
CN(C(=O)c1ccccc1C(=O)OCC(=O)c1ccccc1)c1ccccc1	2	.	.	.	2

Compound activity: PubChem BioAssay, National Center for Advancing Translational Sciences (NCATS)
